HCMV inh: blocks human cytomegalovirus replication. activity change, negative = inhibition, % at 57.5 µM. HFF cells, HCMV-luciferase reporter, 72 h; stronger effect = lower value. actives 4.5% (n = 410,000). AID 1259415; in the data active = activity change below about -60%; inconclusive = no clear call, values can overlap the other calls; inactive = above about -39%; also: % is scaled to controls: 0 for no effect and ±100 for the full control effect
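Cell-based, HFFs, 1000 cells/well, 16 h 37C; cpds in DMSO + HCMV-luc, MOI 1 PFU/cell; 72 h 37C; OneGlo luminescence after 5 min RT; norm. to buffer vs Salinomycin 10uM.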
Cycloheximide cs: counter-screen for Shiga toxin inhibitors: cycloheximide protein synthesis inhibition; cell reporter, cycloheximide protein synthesis inhibition counterscreen; max response, %; actives 12% (n = 300,000); in the data active = max response mostly above about 13%, no sharp cut-off; inactive = mostly below about 14%; also: read at 38.3 µM for the half of the compounds with a filed dose; 0% is about no effect
HCV inhibitor: blocks hepatitis C virus. actives 3.4% (n = 340,000). Potency, µM (highest dose often 41.8 µM), for the others: at the top dose activity change, negative = inhibition, most hits filed as inhibitors. Huh7.5.1 HCVcc-Cre infection, luciferase reporter, 44 h; also: potency is read from the fitted curve at half-maximal effect; % is scaled to controls: 0 for no effect and ±100 for the full control effect
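After 44 h co-culture of compound, cells and HCVcc-Cre (~0.5 moi), substrate is added for 15 min at room temperature and luciferase measured over 15 sec. Cells were seeded at 1,000/well and pre-cultured 4 h.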
Pf growth 96h: P. falciparum growth inhibition at 96 hour, primary screen for plastid delayed-death inhibitors | Potency, µM (highest dose often 28.7 µM), for inactives: top-dose activity change, negative = inhibition, most hits filed as inhibitors | P. falciparum luciferase reporter growth, 96 h | actives 6.9% (n = 320,000); also: potency is read from the fitted curve at half-maximal effect; % is scaled to controls: 0 for no effect and ±100 for the full control effect
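Two-generation exposure (96 h) targets delayed-death phenotype. Reporter parasites carrying integrated firefly luciferase, in red cells at 2% hematocrit and 0.05% parasitemia final, kept at 37 C, 5% CO2; luminescence loss indicates inhibition.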
Pf growth 48h: P. falciparum growth inhibition at 48 hours (one generation); P. falciparum luciferase growth in erythrocytes, 48 h; Potency, µM (top dose mostly 28.7 µM), inactives show top-dose activity change, negative = inhibition, most hits filed as inhibitors; actives 5.9% (n = 310,000); AID 504832; also: potency is read from the fitted curve at half-maximal effect; % is scaled to controls: 0 for no effect and ±100 for the full control effect
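Luciferase-expressing parasites in RBCs, 2% Hct / 0.1% parasitemia final; RPMI 1640 + 0.5% Albumax; 37 C, 5% CO2, one generation; luminescence read-out, lower signal = inhibition.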
Shiga inhibitor: blocks Shiga toxin action in Vero cells; Vero cells, Shiga toxin protein synthesis inhibition reporter; inhibition, % at 38.7 µM; AID 2315; actives 9.2% (n = 290,000); in the data active = inhibition mostly above about 28%, no sharp cut-off; inactive = mostly below about 43%; also: 0% is about no effect
* = called active by the depositor; ? = inconclusive; . = no result shown. An excerpt weighted towards active compounds, which were near 21% of everything screened. Unless noted, calls follow the shape of the dose curve; as a rule, active = well fitted inhibition curve with a large enough effect; inconclusive = small, poorly fitted or top-dose-only effect, or another doubt; inactive = no such curve, though single readings can be large or run the other way.

SMILES | HCMV inh | Cycloheximide cs | HCV inhibitor | Pf growth 96h | Pf growth 48h | Shiga inhibitor
COc1ccccc1OCC(=O)Nc1cc(S(=O)(=O)N2CCCCC2)ccc1N1CCCCC1 | -37 | 1 | 25µM* | 2.1µM* | 5.2µM* | -2
Cc1nnc(N2C(=O)C(O)=C(C(=O)c3ccco3)C2c2cccc3ccccc23)s1 (centres undefined) | -9 | 1 | 14% | -4% | 10% | 37*
O=C1NN(c2ccc(F)cc2)C(=O)/C1=C\c1cnn(-c2ccccc2)c1 | -23 | -1 | . | 31% | 32% | -3
CN(C)c1ccc(NC(=O)/C=C/c2ccccc2Cl)cc1 | -16 | 32* | ? | ? | ? | 80*
C(#Cc1ccccc1)C[N+]1(CC#Cc2cccc3ccccc23)CCOCC1 | ? | 5 | -3% | 8% | ? | -9
C/C(=C\C(=O)c1ccc(C)o1)Nc1ccc2c(c1)OCO2 | 8 | 23* | 11% | 31% | -11% | 49*
COc1ccc(CCNC(=O)Cn2nnc(C(=O)Nc3ccc(Br)cc3)c2N)cc1OC | 6 | 31* | ? | 25% | 15% | 19
Cc1cccc(NC(=O)c2cc(-c3cc(C)cc(C)c3O)n[nH]2)c1 | ? | 13* | 11µM* | ? | ? | 40*
Clc1ccc(-c2csc(-c3cccnc3)n2)s1 | 16 | 32* | ? | ? | ? | 54*
CCC(CC)NC(=O)C1CCN(c2ccc(S(=O)(=O)N3CCOCC3)cc2[N+](=O)[O-])CC1 | -8 | . | -7% | ? | ? | .
CCCCN(C=O)c1c(CC)nc2c(OCCOc3ccc(F)cc3)cccn12 | -4 | . | . | . | . | .
Cc1cc(NC(=O)c2ccc(S(=O)(=O)N(C)CC3CCCO3)cc2)no1 (centres undefined) | -15 | -2 | 12% | -15% | ? | 6
CCc1[nH]nc(C(=O)N2CCCC(CCC(=O)N3CCN(c4ccccn4)CC3)C2)c1C (centres undefined) | -32 | 13* | 3% | 9% | ? | 34
Cc1nc(-c2cccnc2)sc1CCNS(=O)(=O)c1ccc(F)cc1 | -13 | . | . | . | . | .
O=C(CCC1CCCCC1)Nc1cccc(C(=O)Nc2ccc(C(=O)O)cc2)c1 | 12 | . | 20% | . | . | .
Cc1ccccc1OCC(O)COc1ccccc1C | -100* | . | -22% | . | . | .
CCOC(=O)c1cc(-c2ccccc2)n(-c2cccc(C(=O)Nc3cccc(C(C)=O)c3)c2)c1C | 0 | . | . | . | . | .
O=C(Nc1cccnc1)c1ccc(Cl)c(S(=O)(=O)N2CCOCC2)c1 | -23 | -5 | -6% | -23% | -26% | -8
O=C(N/N=C/c1cn(-c2ccccc2)nc1-c1cccnc1)c1ccccc1 | -29 | -1 | ? | ? | ? | 5
COC(=O)c1ccc(N/C=C/C(=O)c2ccccc2)cc1 | 68 | 43* | -16% | 13µM* | 161% | 48*
CCOc1ccc(CCNC(=O)Cc2ccc(NC(=O)C3=C(C)OCCS3)cc2)cc1 | 0 | 21 | -9% | -38% | 24% | 47*
CCN(CC)c1ccc(C=N/C(C#N)=C(\N)C#N)cc1 | 26 | 28* | -24% | . | 53% | 54*
COc1cccc(-n2nnc(-c3nc(-c4ccccc4F)no3)c2C)c1 | -13 | . | . | . | . | .
Cc1cc(C)n2ncc(-c3cccc(Br)c3)c2n1 | 120 | 65* | -6% | ? | 20% | 55*
O=C(Nc1cccc(F)c1)c1cc(S(=O)(=O)N2CCOCC2)ccc1N1CCCC1 | . | . | 12% | ? | ? | .
O=C(c1cnc2ccccn2c1=O)N1CCCc2ccccc21 | -64* | -5 | -3% | -28% | 8% | 3
NS(=O)(=O)c1cc(C(=O)Nc2ccc3c(c2)CCC3)ccc1Cl | -3 | 20* | ? | 15% | 41% | 89*
O=C(N/N=C1\CCS(=O)(=O)c2ccc(F)cc21)c1ccc(O)cc1 | -5 | 23 | 7% | ? | 41% | 18
O=C1c2oc3ccccc3c(=O)c2C(c2cccs2)N1CCCN1CCOCC1 (centres undefined) | -13 | 11 | 5% | ? | -8% | -2
